In PubChem BioAssay:

Test: RAM pathway blockade in budding yeast – dse1pr::URA3 reporter, 5-FOA selection, pilot screen (AID 869);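 further: 0% = DMSO wells with no growth and 100% = 10 µM 1-NA-PP1 with full growth; RAM network block rescues cells from 5-FOA so hits raise OD615 growth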
Conditions: S. cerevisiae dse1pr::URA3 5-FOA growth, OD615, 2 d; at 10 µM; stronger effect = higher value; strain carries analog-sensitive mutant Cbk1 kinase;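 active means inhibition over a set limit, the all-compound mean plus 3 SD, in both replicate runs; inconclusive means over that limit in just one replicate run; inactive means at or under that limit in both runs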

inhibition, inactive:
CCCc1cc(C(=O)Nc2ccccc2SC)no1 0.2%
Cc1ccc(C(=O)OCC(=O)Nc2ccc3c(c2)OCO3)o1 0.95%
COC(=O)C(C#N)C(=C1C(=O)CC(C)(C)CC1=O)c1ccc(O)cc1 (stereo not given) 1.16%
COC(=O)c1cc(OC)c(OC)cc1NC(=O)c1ccc(Br)o1 3.2%
COc1cccc(NC(=O)CSc2nnc(Cc3cccn3C)n2-c2ccc(F)cc2)c1 1.09%
CCOc1ccc(N(CC(=O)OC)S(=O)(=O)c2ccc(OC)c(OC)c2)cc1 0.39%
COC(=O)C1=C(C)NC(C)=C(C(=O)OC)C1C1CC=CCC1 (stereo not given) 2.73%
CCCCCn1c(=O)[nH]c2cc(C(=O)NCCN3CCOCC3)ccc2c1=O 1.83%
COc1ccccc1OCC(=O)N1CCN(c2ccccc2OC)CC1 0.87%
COc1cccc(-c2nc(CS(=O)(=O)CC(=O)N3CCN(c4ccccn4)CC3)c(C)o2)c1 0.835%
CC1C(=O)C(C)C(c2cccs2)NC1c1cccs1 (stereo not given) 0.78%
COc1ccc(N2C(=O)CCC(C(=O)N3CCCCC3)C2c2ccc(OC)c(OC)c2)cc1 (stereo not given) 0.405%
COc1cccc(NC(=O)c2nc3nc(C)cc(C(F)F)n3n2)c1 0.62%
O=C(NCCN1CCOCC1)c1ccc2c(c1)N(Cc1ccccc1F)C(=O)CS2 1.9%
CCn1cc(C(=O)NCc2ccccc2OC)c(=O)c2cc(S(=O)(=O)N(C)C)ccc21 1.88%
CC1Cn2c(nnc2-c2ccc(F)cc2)S1 (stereo not given) 1.92%
COc1ccc(NC(=O)CN(c2ccc(C(C)C)cc2)S(=O)(=O)c2c(C)noc2C)cc1OC 3.67%
Cc1cc(C)c(C(=O)Nc2ccc(S(=O)(=O)Nc3onc(C)c3C)cc2)c(C)c1 2.68%
COc1ccc(C2CC(c3ccco3)n3ncnc3N2)cc1 (stereo not given) 2.36%
CCCCn1c(CN2CCN(c3ccccc3)CC2)nc2c1c(=O)n(C)c(=O)n2C 0.475%
Cc1ccccc1NC(=O)C1CCCN(S(=O)(=O)c2cnc[nH]2)C1 (stereo not given) 2.71%
CCOC(=O)C1CCCN(C(=O)c2cn(C)c(=O)c3cc(OC)c(OC)cc23)C1 (stereo not given) 1.17%
O=C(C1CCN(S(=O)(=O)c2cccc3cccnc23)CC1)N1CCN(C2CCCCC2)CC1 1.12%
Cc1nnc2n(-c3ccc(Cl)cc3)c(=O)c3c4c(sc3n12)CN(C)CC4 0.945%
COc1ccc(OC)c(NC(=O)c2nnn(Cc3ccc(Br)cc3F)c2N)c1 1.21%
CCCOc1ccc2ccccc2c1/C=N/n1cnnc1 -0.575%
CCOC(=O)C(C)(C)Sc1nc2c(cnn2-c2ccc(Cl)cc2)c(=O)[nH]1 1.89%
Cc1cccc(N2C(=O)CC(N3CCN(c4cccc(C(F)(F)F)c4)CC3)C2=O)c1 (stereo not given) 1.32%
CC(=O)N1c2c(cc(Br)cc2S(=O)(=O)N2CCN(c3ccccn3)CC2)CC1C (stereo not given) 0.77%
O=C(O)c1ccc2c(c1)C(=O)N(c1ccc(Cl)cn1)C2=O 1.22%
CC(=O)c1sc(NC(=O)C2COc3ccccc3O2)nc1C (stereo not given) 0.05%
COc1ccc(OC)c2[nH]c(=O)c(CCNC(=O)C(C)C)cc12 0.005%
COc1ccc(NC(=O)c2cc(C3CC3)on2)c(OC)c1 -0.14%
Cc1noc(C(=O)Nc2ccc3c(c2)OCO3)c1Cl 2.92%
CCC(CC)C(=O)NCCc1cc2ccc(C)cc2[nH]c1=O 0.02%
CCCS(=O)(=O)N1CCN(C(=O)c2cccnc2)CC1 -0.345%
CCCCn1c2c(c3ccccc31)CCc1nonc1-2 2.28%
COc1ccc(-c2[nH]c(-c3cccc(OC)c3)nc2SCC(=O)NCc2ccco2)cc1 1.09%
CC1=C(C(=O)OCc2ccccc2)C(c2ccco2)n2ncnc2N1 (stereo not given) 0.83%
Cc1c(C)n(C)c2ccc(C(=O)NCc3cccs3)cc12 1.61%
